The results in this text go back to PubChem BioAssay AID651815 (National Center for Advancing Translational Sciences (NCATS), 2012).

Where “and” joins values, the source holds several entries; their conditions need not be identical. Equal entries are not always repeated. About 1,100 (52%) of roughly 2,100 compounds were called active. Another 29% or so got no clear call; they are omitted. The call rests on the fitted dose curve; in most records, active means well fitted inhibition curve with a large enough effect; inconclusive means small, poorly fitted or top-dose-only effect; inactive means no such curve, though single readings can be large or run the other way. The set was probably picked from earlier hits. This is one part of the list.
Potency means the concentration at half of the fitted maximal effect.

This assay deals with DNA dC->dU-editing enzyme APOBEC-3F (Homo sapiens) (UniProt Q8IUX4). Kind of assay: qHTS for inhibitors of Vif-A3F interactions: Cherry picks counterscreen. Further: nearly all actives have a fitted effect of over 65% in size. As to conditions: HeLa A3F-eYFP/Vif cells, eYFP fluorescence, 24 h; series mostly up to 46.1 µM. Summed up: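 HeLa cells stably expressing A3F-eYFP and Vif, cultured overnight, then treated 24 h at 37 degrees C with compounds at several concentrations; yellow fluorescence (488 nm Ex/500-530 nm Em) imaged on Acumen; MG132 positive control.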
DNA dC->dU-editing enzyme APOBEC-3F (Homo sapiens), sequence (Q8IUX4 whole entry, looked up): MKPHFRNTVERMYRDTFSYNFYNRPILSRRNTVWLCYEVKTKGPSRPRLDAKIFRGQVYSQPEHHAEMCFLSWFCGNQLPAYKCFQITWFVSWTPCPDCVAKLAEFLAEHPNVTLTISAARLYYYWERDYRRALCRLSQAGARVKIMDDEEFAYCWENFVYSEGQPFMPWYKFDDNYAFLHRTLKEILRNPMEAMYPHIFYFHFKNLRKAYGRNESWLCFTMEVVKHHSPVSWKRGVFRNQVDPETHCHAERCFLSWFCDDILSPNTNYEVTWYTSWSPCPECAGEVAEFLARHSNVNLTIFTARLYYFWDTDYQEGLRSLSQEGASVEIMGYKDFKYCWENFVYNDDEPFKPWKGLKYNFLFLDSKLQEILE
Regarding `Cc1cc(C)c(N2C(=O)CC(Sc3ccccc3N)C2=O)c(C)c1` (stereo not drawn), the Potency was 15.8 µM (active). For the compound `COc1cccc(/C=N/NC(=O)c2cc3c(OC)c(OC)ccc3[nH]2)c1OC`, the Potency was 3.53 µM (active). With `COc1ccccc1N1CCN(C(=O)c2ccc3ncsc3c2)CC1`, the Potency result was “inactive”. The result for `COCCNC(=S)N/N=C(\C)c1ccc(OC(F)F)cc1` reads “inactive”. The result for `COc1ccc(C(=O)C[n+]2cc(Br)cc3ccccc32)cc1` reads 16.4 µM (active).

As for `CCOC(=O)c1[nH]c(C)c(C(=O)Nc2cc(OC)ccc2OC)c1C`, the Potency is 1.77 µM (active). The result for `Cc1ccc2c(c1)C=CC(C#N)N2C(=O)c1ccccc1` (stereo not drawn) reads 4.98 µM (active); that for `CCOC(=O)c1ccc(/C=C2/C=C(c3ccccc3)N(c3ccc(Cl)c(C(=O)O)c3)C2=O)cc1`, 20.6 µM (active); that for `COc1ccccc1NC(=O)c1sc2ncn(CC(=O)Nc3ccccc3)c(=O)c2c1C`, 20.6 µM (active). The result for `CCCCOc1ccc(/C=C/C2=CC(C)(C)NC(=S)N2)cc1OCC` reads “inactive”; that for `COC(=O)c1sc2nc(CSc3ccc(Br)cc3)[nH]c(=O)c2c1C`, “inactive”; that for `Cc1cc2nc3s/c(=C/c4ccc(-c5ccccc5C(=O)O)o4)c(=O)n3c2cc1C`, 11.6 µM (active).

On to `Cc1cc(C(F)(F)F)c(C#N)c(SCC(=O)Nc2nc3ccccc3s2)n1`, for which the Potency was 16.4 µM (active). Consider `COc1cc(OC)c(/C=C/c2ccnc3ccccc23)c(OC)c1`, for which the Potency is 5.8 µM (active). Take `O=C(CCc1ccccc1)Nc1ccc(Cl)cn1`: the Potency was 3.96 µM (active).

Take `CCN(CC)c1ccc2cc(-c3nc4sc5c(c4c(=O)[nH]3)CCC(C(C)(C)C)C5)c(=O)oc2c1` (stereo not drawn): the Potency entry is “inactive”.

Consider `Cc1c(/C=N\NC(=O)c2cc3ccccc3o2)c2ccccc2n1C`, for which the Potency was 5.59 µM (active).

As for `N#C/C(=C/c1ccc(N2CCCCCC2)o1)c1ccc(Cl)cc1`, the Potency was 3.66 µM (active).

On to `COc1ccc2nc3ccccc3nc2c1NC(=O)c1ccc(Br)cc1`, for which the Potency was 16.4 µM (active). The result for `Cn1cc(C2=C(c3ccc(Cl)cc3Cl)C(=O)NC2=O)c2ccccc21` reads 14.6 µM (active) and 20.6 µM (active); that for `COc1ccc(-c2n[nH]c3c2CN(C(=O)c2ccc(OC)c(OC)c2)CC3)cc1`, 4.44 µM (active).

Regarding `COc1ccc(OC)c(C2CC(=O)c3c([nH]c(C(=O)OCC4CCCO4)c3C)C2)c1` (stereo not drawn), the Potency is 12.5 µM (active). Regarding `CC[n+]1c(/C=C/Nc2ccccc2)oc2ccccc21`, the Potency is 18.4 µM (active).

As for `CCOc1ccc(C(C)=O)cc1COc1cccnc1[N+](=O)[O-]`, the Potency is 9.94 µM (active). The result for `COc1ccc(/C=c2\s/c(=C/C(=O)c3ccc(C)cc3)[nH]c2=O)c(OC)c1` reads 18.4 µM (active). The result for `COc1ccc(-n2cc3c(-c4cccc(Br)c4)nnc(C)c3n2)cc1` reads “inactive”; that for `CC[N+](C)(C)c1ccc(/C=C/c2ccncc2)cc1`, 20.6 µM (active); that for `Cn1ccnc1Sc1nc2ccccc2nc1NS(=O)(=O)c1ccccc1`, 16.4 µM (active). The result for `COc1ccc(-c2nc3c4ccccc4ccn3c2Cc2ccsc2)cc1OC` reads “inactive”; that for `COc1cccc(/C(O)=C/c2nc3ccc(C(=O)NCCc4ccc(Cl)cc4)cc3[nH]c2=O)c1`, 16.4 µM (active); that for `CCOC(=O)c1ccc(N=Nc2c(C)c(C#N)c(O)[nH]c2=O)cc1`, “inactive”.

On to `COc1cc2c(cc1OC)C(C)N(C(=O)c1cc(C)on1)CC2` (stereo not drawn), for which the Potency was 0.994 µM (active). The result for `COc1cc(-c2noc(C)c2C#Cc2ccc(N)cc2)cc(OC)c1OC` reads 0.994 µM (active); that for `CCOc1cc(/C=C2\CCC/C(=C\c3cc(Cl)c(O)c(OCC)c3)C2=O)cc(Cl)c1O`, 12.5 µM (active). The result for `COc1cccc(/C(O)=C/c2nc3ccc(C(=O)NCCc4cccc(C)c4)cc3[nH]c2=O)c1` reads 16.4 µM (active).

With `Cc1cccc(C)c1Nc1nc2ccccc2nc1NS(=O)(=O)c1ccccc1`, the Potency was 23.1 µM (active). In the case of `CCOC(=O)c1cnc(-n2nc(C)cc2C)nc1NNc1nc(-c2ccccc2)cc(-c2ccccc2)n1`, the Potency result is “inactive”. Turning to `CCOC(=O)/C=c1/s/c(=C/c2ccc3cc(OC)ccc3c2)c(=O)n1CC(=O)NCC1CCCO1` (stereo not drawn), the Potency is 18.4 µM (active). The result for `CCC(=O)OCc1cnc(C)c2oc(=O)c(C(=O)Nc3ccccc3C(F)(F)F)cc12` reads “inactive”. For the compound `COC(=O)c1sccc1NC(=S)Nc1cc(C)cc(C)c1`, the Potency entry is “inactive”.

Take `NC(=O)C1CCN(c2nc3ccccc3nc2NS(=O)(=O)c2ccc(Br)cc2)CC1`: the Potency is 16.4 µM (active). The result for `COc1ccccc1CNC(=O)c1ccc(Nc2nc3ccccc3n3nnnc23)cc1` reads 23.1 µM (active).

As for `N#Cc1ccc(-c2cccs2)nc1SCc1c(F)cccc1Cl`, the Potency is 3.66 µM (active). The result for `CCC(C)n1c(NC(=O)c2ccccc2)c(C#N)c2nc3ccccc3nc21` (stereo not drawn) reads 18.4 µM (active); that for `Cc1ccc(NC(=O)/C=C/c2ccc([N+](=O)[O-])s2)cc1`, 10.3 µM (active); that for `Cc1ccc(F)c(S(=O)(=O)NC(=O)C2(C)CCN2C(=O)Cc2ccc(Cl)cc2Cl)c1` (stereo not drawn), “inactive”. On to `Cc1ccc(NC(=O)/C=C/c2ccc([N+](=O)[O-])s2)c(C)c1`, for which the Potency was 18.4 µM (active). The result for `C=CCn1cc(/C=C/c2cc[n+](C)cc2)c2ccccc21` reads 0.198 µM (active). The result for `O=C(N/N=C/c1ccc(-c2ccc([N+](=O)[O-])cc2)o1)[C@H]1C[C@@H]1c1ccccc1` reads “inactive”.

For `CCc1cc[n+](-c2nc3ccccc3nc2[N-]S(=O)(=O)c2ccc(Br)s2)cc1`, the Potency is 8.2 µM (active). In the case of `COCCCNC(=S)N/N=C/c1cccc(OC)c1O`, the Potency entry was “inactive”.

Take `CCOc1ccccc1Nc1nnc(-c2cc3cc(OC)ccc3oc2=O)s1`: the Potency was 9.2 µM (active). On to `O=C(NCCc1ccccc1Cl)c1ccc(Cn2c(=O)c3cccn3c3cccnc32)cc1`, for which the Potency is 18.4 µM (active).

Regarding `CC(C)(C)c1ccc(Cn2c(=O)cnc3ccccc32)cc1`, the Potency result is “inactive”. The result for `CCOC(=O)N1CCN(C(=O)c2ccccc2-c2ccccc2)CC1` reads 2.8 µM (active); that for `COc1ccc(/C=N/NC(=O)c2[nH]nc3c2CCc2ccccc2-3)cc1OC`, 4.98 µM (active). The result for `COc1cc(-c2nc3ccc(C)cn3c2NCc2ccccc2)ccc1SC1CCCCC1` reads “inactive”.

Take `Oc1ccc(-c2nc(-c3ccc(O)c(O)c3)cs2)cc1`: the Potency is 1.25 µM (active). Regarding `O=C(c1ccccc1F)n1c2c(c3ccccc31)CCCC2`, the Potency was 11.2 µM (active). With `O=C1N/C(=N\N=C\c2ccco2)SC1Cc1ccccc1[N+](=O)[O-]` (stereo not drawn), the Potency entry is “inactive”. The result for `Cc1cccc(N2CCN(C(=O)c3ccncc3)CC2)c1C` reads 9.94 µM (active); that for `O=C(COc1ccc(C(=O)c2ccccc2)cc1)NCc1ccc(F)cc1`, 1.98 µM (active). The result for `CCN1/C(=C/c2cc[n+](C)cc2)C=Cc2cc(C)ccc21` reads 18.4 µM (active); that for `COc1ccc(COn2c(=O)c(C)[n+]([O-])c3ccccc32)cc1OC`, “inactive”. With `Cc1ccc(CNC(=O)Cc2ccc(-n3cccc3)cc2)cc1`, the Potency is 3.53 µM (active). The result for `Cc1cc(C)cc(C(=O)N2CC(=O)Nc3ccccc32)c1` reads 0.994 µM (active); that for `CN(C)c1ccc(/C=C2\Oc3ccc(C#Cc4cccc(N)c4)cc3C2=O)cc1`, 15.8 µM (active); that for `C(=Cc1c[nH]c2ccccc12)c1ccc2ccccc2n1`, 18.4 µM (active). The result for `Cc1ccc2nc3c(cc(S(=O)(=O)c4ccccc4)c(=N)n3Cc3ccco3)c(=O)n2c1` reads “inactive”. The result for `O=C1CN(C(=O)c2cc(Br)c(Br)s2)c2ccccc2N1` reads 6.27 µM (active); that for `CCS(=O)(=O)C1=NN2C(=N)/C(=C\c3ccc(SCc4ccco4)o3)C(=O)N=C2S1`, “inactive”; that for `O=C1CC(c2ccccc2F)c2cc3c(cc2N1)CCC3` (stereo not drawn), 2.5 µM (active). As to `CCN1CCc2c(sc(NC(=O)c3ccc(S(=O)(=O)N(CC)c4ccccc4)cc3)c2C(N)=O)C1`, the Potency is 12.5 µM (active).

As for `CC(=O)N1CCc2c(sc(NC(=O)CSc3ccccc3)c2-c2nc3ccccc3s2)C1`, the Potency was 16.4 µM (active).

With `O=C(Nc1nc2ccc(S(=O)(=O)N3CCCC3)cc2s1)C1CCCCC1`, the Potency was 4.44 µM (active). Consider `COc1ccc(C(=O)N/N=C/c2ccccc2OC(=O)c2ccccc2)cc1`, for which the Potency is 3.96 µM (active). The result for `CCC(=O)NC(=S)Nc1cccc(Cl)c1N1CCCC1` reads “inactive”; that for `COC(=O)c1ccc(NC(=O)CC2Nc3cc(C)c(C)cc3NC2=O)cc1` (stereo not drawn), 9.2 µM (active). `CCOc1ccc(-c2cc(C(=O)N/N=C(\C)c3cccnc3)c3ccccc3n2)cc1`: the Potency result is “inactive”. The result for `CCOC(=O)c1c(CN(CC)CC)n(-c2ccccc2)c2ccc(O)cc12` reads “inactive”. The result for `COc1ccc(/C=N/NC(=O)c2cccnc2)cc1COc1ccc(NC(C)=O)cc1` reads 12.5 µM (active); that for `C=C(C(=O)c1ccccc1)C(C)C(=C)C(=O)c1ccccc1`, 3.53 µM (active); that for `CN(Cc1cnn(Cc2ccccc2)c1)C(=O)c1cccc(S(=O)(=O)N2CCOCC2)c1`, 11.2 µM (active). The result for `CC(C)N1CCc2c(sc(NC(=O)c3ccc(S(=O)(=O)N4CCOCC4)cc3)c2C#N)C1` reads 20.6 µM (active); that for `N#C/C(=C\c1ccccc1[N+](=O)[O-])C(=O)NCc1ccccc1`, “inactive”. Consider `CC(=O)c1cccc(-c2ccnc3c2CC(C(=O)NCC2CC2)O3)c1` (stereo not drawn), for which the Potency is 14 µM (active).

Take `CCOc1cc(/C=C2\CN(C)C/C(=C\c3ccc(O)c(OCC)c3)C2=O)ccc1O`: the Potency was 2.5 µM (active). Turning to `CCCCCCc1cc2cc(-c3nnc(-c4ccccc4)o3)c(=O)oc2cc1O`, the Potency was 3.53 µM (active). With `Cc1noc(C)c1COc1ccc(C(=O)NNC(=O)c2ccccc2)cc1`, the Potency is 4.98 µM (active). The result for `c1cc(SC2CCCCC2)cc(-c2nc3cnccn3c2NC2CCCCC2)c1` reads “inactive”; that for `COc1ccc(N2C(=O)CC(Sc3nc(C)c4c(n3)CCCC4)C2=O)cc1` (stereo not drawn), 15.8 µM (active); that for `Cc1cccc2cc(C#N)c(SCC(=O)N3CC(=O)Nc4ccccc43)nc12`, 7.9 µM (active). The result for `CC(C)(C)C(=O)c1sc2nc(-c3cccs3)cc(C(F)(F)F)c2c1N` reads 1.84 µM (active).
